# Laboratory results as given in PubChem BioAssay (NCI).
# About 83,000 compounds went through this panel and 20% of them were active in at least one assay; those are over-represented in the sample as a whole.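 Compound tested at a single concentration for 48 hours in 96-well plates; a percent growth value below 10 was scored as active.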 Values without a mark were called inactive. Calls of active or inactive are those of the source.
# Test system: OVCAR-5 ovarian
# Experiment: NCI-60 one-dose screen, 48 h (100 = growth as untreated, 0 = no growth, -100 = all killed)
# Conditions: 10 µM unless noted
# Experimental: Growth inhibition of the OVCAR-5 human tumor cell line is measured as a screen for anti-cancer activity. Cells are grown in 96 well plates and exposed to the test compound for 48 hours. Compounds are tested at a single concentration, which is 10^-5 M for most compounds. The reported endpoint is percent growth (GI% or GIPRCNT), where numbers from 0 - 100% represent growth inhibition, and numbers from -100% - 0 represent cell death. For example, a value of 40 represents 60% growth inhibition. A value of 0 means no net growth occurred over the course of the experiment. A value of -40 indicates 40% of cells at the beginning of the experiment died by the end of the experiment. A value of -100 means all cells are dead at the end of the experiment.
# NCI-60 Human Tumor Cell Lines Screen was performed using the standard one-dose NCI protocol, which is described in more detail at https://dtp.cancer.gov/discovery_development/nci-60/default.htm.
# Compounds with GIPRCNT values below 10 were considered active. Activity score was based on GIPRCNT using the following formula: […]
# Score is 0 for GIPRCNT values of 100 or above, 50 for GIPRCNT values of 0, and 100 for GIPRCNT values of -100.
row,SMILES,growth
1,N=S(=O)(NC(=O)c1ccc(Cl)cc1Cl)c1ccc(Br)s1 (stereo not given),119%
2,CCOC(=O)Cc1cnn(C)c1NC(=O)c1ccc(Cl)cc1NC(C)=O,99.3%
3,CCc1ccccc1NC(=O)c1sc2nc3c(cc2c1N)C(=O)CCC3,33.5%
4,Cc1cc2cc3cc(C)c(N(C)C)cc3[n+](C)c2cc1N(C)C,63.4%
5,C=C1CCC2C3(C)COC(c4ccc(OC)cc4Br)OC3CCC2(C)C1/C=C/C1=CCOC1=O (stereo not given),98.3%
6,COc1ccc(/C=c2/c(=O)[nH]c3nc4sc(C)c(C)c4c(=O)n23)cc1,105%
7,Cc1cc(=O)oc2cc(Oc3nc(-c4cccs4)cn4c(-c5cccs5)cnc34)ccc12,93.8%
8,CCCCCC(=O)N(CCCC)CCCC,103%
9,COc1ccc(Cl)cc1Nc1nc(C(F)(F)F)ccc1C(=O)N/N=C/c1cccnc1,57%
10,COc1ccc(C2c3ccc4ccccc4c3Oc3ncnc(N)c32)cc1 (stereo not given),97.9%
11,CC(=O)/C(=C/c1cccc(Cl)c1)C(=O)c1ccccc1,94.1%
12,COc1ccc(C2Nc3ccccc3-n3cccc32)cc1 (stereo not given),84.9%
13,Brc1cccc(-c2nc(-c3ccc4c(c3)OCCO4)co2)c1,81.4% [25 µM]
14,CCOC(=O)CC(=O)c1c(C)cc(C)cc1C,84.1%
15,Clc1cccc(Nc2nc(Nc3cnc4ccccc4c3)c3[nH]cnc3n2)c1,89.3%
16,Cc1[nH]n(-c2ccccc2)c2nc3nncc3c(-c3ccc(Cl)cc3)c12,99.1%
17,NC(=S)N/N=C/c1ccc(OCc2ccccc2)cc1,89.7%
18,OC(c1cccc(C(F)(F)F)c1)c1cnccc1NC1CCCCCC1 (stereo not given),79.8%
19,CC(C)[C@H]1COC(=O)N1[C@@H]1C(=O)N([C@@H](CCC(=O)N2CCN(C3CCCC3)CC2)C(=O)N[C@@H]2CCCc3ccccc32)[C@@H]1/C=C/c1cccc(Br)c1,88.2%
20,O=C(COCc1c(-c2ccccc2)no[n+]1[O-])Nc1ccc(C(=O)/C=C/c2ccc3c(c2)OCO3)cc1,99.4%

row,SMILES,growth
1,CSc1nc(NCCCNc2ccnc3cc(Cl)ccc23)cc(-c2ccccc2)n1,95%
2,NC(CC(=O)O)C(=O)OCc1ccccc1 (stereo not given),101%
3,O=c1c2cccc3c(NC4CCCCC4)ccc(c32)c2nc3ccccc3n12,103%
4,CCN(CC)CC(O)c1cc(-c2ccc(Cl)cc2)nc2c(C)c(Cl)ccc12 (stereo not given),-97.3% (active)
5,O=C(/C=C/c1ccc(Cl)cc1)c1ccc(O)c(CN2CCN(c3cc4c(cc3F)c(=O)c(C(=O)O)cn4C3CC3)CC2)c1,77.5%
6,Cn1c(=O)c2[nH]c(C(O)C(O)C(O)C(O)CO)nc2n(C)c1=O (stereo not given),101%
7,COc1ccc(-c2cn3c(-c4ccc(OC)cc4)cnc3c(Oc3ccc4c(C)cc(=O)oc4c3)n2)cc1,88%
8,CCCCCCNC(=O)Oc1ccc(/C(=C(\C)c2ccccc2)c2ccc(OCCN(CC)CC)cc2)cc1,76.9%
9,Cc1ccc(/C=C2\Oc3cc(OCC(=O)c4ccc(Cl)cc4)ccc3C2=O)cc1,102%
10,COC(=O)[C@H](C(C)C)n1c(=O)c2cc(OC)c(OC)cc2c2cnc3[nH]ccc3c21,39.9%
11,COc1cccc(/C=C2/C(=O)N(Cc3ccco3)SC2=S)c1OC,103%
12,Oc1cccc(Nc2nccc(-c3ccc4ccccc4c3)n2)c1,58.4%
13,CSc1nc(NCCO)c(C#N)c(-c2cccc(N)c2)n1,96.2%
14,CC1=C(NCCN2CCCC2)C(=O)c2c(OCc3cccc(Cl)c3)cccc2C1=O,79.9%
15,COc1ccc(S(=O)(=O)NCCCNc2cc(-c3c(-c4cccc(OC)c4)nc4sccn34)ccn2)cc1,86.3%
16,CC(C)[C@@H]1CC[C@]2(C(=O)NCCCCN=C(N)N)CC[C@]3(C)[C@H](CC[C@@H]4[C@@]5(C)CCC(=O)C(C)(C)[C@@H]5CC[C@]43C)[C@@H]12,97.4%
17,COc1ccc(-c2c3c(nc4n[nH]c(-c5ccc(Cl)cc5)c24)-c2ccccc2C(=O)C3=O)cc1,51.5%
18,CCN(CC)CC(C)(C)C(=O)/C=C/c1ccccc1,52.4%
19,CCCC(=O)Oc1ccc(/C(=C(/CC)Cc2ccccc2)c2ccc(OCCN3CCCC3)cc2)cc1,84.2%
20,O=c1[nH]c(-c2ccccn2)nc2sc3c(c12)CCCCC3,72.1%
